DT40 TDP1 no CPT: qHTS for Inhibitors of human tyrosyl-DNA phosphodiesterase 1 (TDP1): qHTS in cells in absence of CPT; DT40 Tdp1-/- hTDP1 cells, no CPT, ATP luminescence, 48 h; Potency, µM (highest dose often 46.2 µM), hits mostly inhibitors; 15% of 420,000 active; AID 686978, 2013; also: nearly all actives have a fitted effect of over 55% in size
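Growth of hTDP1-complemented DT40 Tdp1-knockout cells is measured by ATP luminescence after at least 48 hr compound exposure at 37 °C, with DMSO substituting for the 20 nM CPT used in the parallel screen.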
IL1B secr inh: qHTS for Inhibitors of Inflammasome Signaling: IL-1-beta AlphaLISA Primary Screen; THP-1 LPS/ATP IL-1B secretion, AlphaLISA, 16 h; stronger effect = lower value; activity change, % at 57.5 µM; AID 743279, 2014; 4.7% of 360,000 active; in the data active = activity change below about -50%; inconclusive = mostly about -30% to -49%
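THP-1 cells pretreated 1 hr with compounds (up to 57.5 uM final), then stimulated with LPS (250 ng/mL final) plus ATP (1.25 mM final); secreted IL-1B measured by AlphaLISA after 16 hr, decreased signal indicating inhibition.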
HT1080-NT tox: qHTS for induction of synthetic lethality in tumor cells producing 2HG: qHTS for the HT-1080-NT fibrosarcoma cell line | AID 686970, 2013 | HT-1080-NT fibrosarcoma viability, CellTiter-Glo ATP luminescence, 48 h | 1.6% of 360,000 active | Potency, µM (highest dose often 46.1 µM), actives largely listed as cytotoxic;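 also: NT is the 2HG producing partner of a matched IDH1 knockdown line; nearly all actives have a fitted effect of over 55% in size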
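Viability of the 2HG-overproducing fibrosarcoma line after 48 hours of compound exposure at 37 degrees C was determined by luminescence with CellTiter-Glo, and concentration-effect curves were then fitted and categorized.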
DT40 TDP1 CPT: qHTS for Inhibitors of human tyrosyl-DNA phosphodiesterase 1 (TDP1): qHTS in cells in presence of CPT | chicken DT40 Tdp1-/-;hTDP1 cells + 20 nM CPT, ATP luminescence, 48 h | AID 686979, 2013 | 12% of 420,000 active | Potency, µM (highest dose often 46.2 µM), most hits filed as inhibitors; also: nearly all actives have a fitted effect of over 55% in size
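Cell growth measured by CellTiter-Glo luminescence after a minimum 48 h, 37 C compound exposure with 20 nM CPT in Tdp1-knockout DT40 cells stably expressing hTDP1, seeded 400/well; qHTS titration format.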
HT1080 IDH1KD tx: qHTS for induction of synthetic lethality in tumor cells producing 2HG: qHTS for the HT-1080-IDH1KD cell line. 2% of 360,000 active. AID 686971, 2013. HT-1080 IDH1 knockdown viability, ATP luminescence, 48 h. Potency, µM (top dose mostly 46.1 µM), usual class: cytotoxic
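In this qHTS, HT-1080 cells depleted of IDH1 are exposed for 48 h at 37 °C to compound titrations. Toxicity is scored from CellTiter-Glo luminescence, with DMSO as full viability and medium alone as none.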
Hits are given with their value; ! = not confirmed by another sample; [ ] = remark or other dose. Shown are actives, neighbours in structure and some others; about 19% of the full set was active somewhere. Unless noted, calls follow the shape of the dose curve; as a rule, active = well fitted curve in the direction sought with a large enough effect; inconclusive = small, poorly fitted or top-dose-only effect, or another doubt; inactive = no such curve, though single readings can be large; an effect the other way counts as inactive or inconclusive.

`CCCC[n+]1c(C)sc2ccc(C)cc21` gave DT40 TDP1 no CPT inconclusive, IL1B secr inh inactive, HT1080-NT tox inactive, DT40 TDP1 CPT inconclusive and HT1080 IDH1KD tx inactive.
O=c1cc(-c2ccc(O)cc2)oc2ccc3ccccc3c12 was read as DT40 TDP1 no CPT 16µM, IL1B secr inh inactive, HT1080-NT tox inconclusive, DT40 TDP1 CPT inconclusive and HT1080 IDH1KD tx inconclusive.
Cc1ccc2nc(Cl)c(/C=N/Nc3nc(C)cc(C)n3)c(=O)n2c1 was read as DT40 TDP1 no CPT inconclusive, IL1B secr inh -97, HT1080-NT tox inactive, DT40 TDP1 CPT inconclusive and HT1080 IDH1KD tx inactive.
Screening CC(C)(C)OC(=O)N1CCC(c2c(C(=O)O)cnn2-c2ccc(F)cc2F)CC1 returned DT40 TDP1 no CPT inactive and DT40 TDP1 CPT inactive.
For CC(=O)CSc1ncnc2scc(-c3ccc(F)cc3)c12 the results were DT40 TDP1 no CPT inactive, IL1B secr inh inactive, HT1080-NT tox inactive, DT40 TDP1 CPT inactive and HT1080 IDH1KD tx inactive.
CCNc1nc2c(c(=O)n(C)c(=O)n2C)n1Cc1ccc(F)cc1 was read as DT40 TDP1 no CPT 1µM and DT40 TDP1 CPT 2.1µM.
CC(C)(C)NC(=O)CSc1nsc(SCC(=O)NC(C)(C)C)c1C#N was read as DT40 TDP1 no CPT 16.4µM, IL1B secr inh inactive, HT1080-NT tox inactive, DT40 TDP1 CPT 23.1µM and HT1080 IDH1KD tx inactive.
CN(Cc1ccccc1)c1nc2c(S(=O)(=O)c3ccccc3)nnn2c2ccsc12 was read as DT40 TDP1 no CPT inactive and DT40 TDP1 CPT inactive.
`CCCCNC(=O)N1c2ccccc2CC1C` (stereo not given) gave DT40 TDP1 no CPT inactive, IL1B secr inh inactive, HT1080-NT tox inactive, DT40 TDP1 CPT inactive and HT1080 IDH1KD tx inactive.
Screening Cc1ccc(CNS(=O)(=O)c2cc(C(=O)Nc3ccc(C(C)C)cc3)ccc2F)cc1 returned DT40 TDP1 no CPT inactive and DT40 TDP1 CPT inactive.
Screening O=C(Nc1cccnc1)Nc1ccccc1Cl returned DT40 TDP1 no CPT inactive, IL1B secr inh inactive, HT1080-NT tox inactive, DT40 TDP1 CPT inconclusive and HT1080 IDH1KD tx inactive.
For CSc1ccccc1C(=O)NCc1nc(-c2cccc(NC(=O)c3ccoc3C)c2)oc1C the results were DT40 TDP1 no CPT 21µM and DT40 TDP1 CPT inconclusive.
CC1(C)CC(=O)C(C=NCCO)=C(O)C1 was read as DT40 TDP1 no CPT inconclusive, IL1B secr inh inactive, HT1080-NT tox inactive, DT40 TDP1 CPT 18µM and HT1080 IDH1KD tx inactive.
Brc1ccc(-c2csc3[n+]2CCCCC3)cc1 was read as DT40 TDP1 no CPT inconclusive, IL1B secr inh inactive, HT1080-NT tox inactive, DT40 TDP1 CPT inactive and HT1080 IDH1KD tx inactive.
Screening CC(NC(=O)C1CCOCC1)c1nnc2n1CCN(Cc1cc3c(cc1Cl)OCO3)CC2 (stereo not given) returned DT40 TDP1 no CPT inactive and DT40 TDP1 CPT inactive.
For COc1ccc(CCNC(=O)c2c(O)c3ccccc3[nH]c2=O)cc1OC the results were DT40 TDP1 no CPT inconclusive, IL1B secr inh inactive, HT1080-NT tox inactive, DT40 TDP1 CPT inactive and HT1080 IDH1KD tx inactive.
COc1ccc(NC(=O)CN2C(=O)COc3ccc(S(=O)(=O)Nc4ccccc4)cc32)cc1 was read as DT40 TDP1 no CPT inactive and DT40 TDP1 CPT inactive.
`CCSc1nnc(-c2cccc(S(=O)(=O)N(CC)CC)c2)n1Cc1ccccc1` gave DT40 TDP1 no CPT 18µM, IL1B secr inh inactive, HT1080-NT tox inconclusive, DT40 TDP1 CPT 11µM and HT1080 IDH1KD tx inactive.
Screening Nc1ncnc2c1nc(Cl)n2C1OC(CO)C(O)C1O (stereo not given) returned DT40 TDP1 no CPT 0.46µM and DT40 TDP1 CPT 0.37µM.
For COC(=O)CC1C(=O)NCCN1C(=O)c1cc([N+](=O)[O-])ccc1Cl (stereo not given) the results were DT40 TDP1 no CPT inactive, IL1B secr inh inactive, HT1080-NT tox inactive, DT40 TDP1 CPT inactive and HT1080 IDH1KD tx inactive.
Screening CCOc1ccc(S(=O)(=O)N(CC(=O)NCc2ccncc2)c2ccc(C)cc2)cc1 returned DT40 TDP1 no CPT inconclusive, IL1B secr inh inactive, HT1080-NT tox inactive, DT40 TDP1 CPT inconclusive and HT1080 IDH1KD tx inactive.
Screening COCCCNC(=O)Cn1c(=O)n(-c2ccc(C)cc2)c(=O)c2c1c1cc(C)ccc1n2C returned DT40 TDP1 no CPT inconclusive and DT40 TDP1 CPT inactive.
For CCc1sc(C(=O)Nc2ccc(N3CCOCC3)cc2)cc1C the results were DT40 TDP1 no CPT inconclusive, IL1B secr inh -64.1, HT1080-NT tox inconclusive, DT40 TDP1 CPT 20.6µM and HT1080 IDH1KD tx inconclusive.
For O=C(Nc1cccc2cccnc12)c1csc([C@@H]2O[C@H](CO)[C@H](O)[C@H](O)[C@H]2O)n1 the results were DT40 TDP1 no CPT inactive, IL1B secr inh inactive, HT1080-NT tox inactive, DT40 TDP1 CPT inactive and HT1080 IDH1KD tx inactive.
`CCc1ccc(C2N=C(N)Nc3nc4ccccc4n32)cc1` (stereo not given) gave DT40 TDP1 no CPT 18µM and DT40 TDP1 CPT 16µM.
`O=S(=O)(Nc1cccnc1)c1ccc(Cl)cc1` gave DT40 TDP1 no CPT inactive, IL1B secr inh inactive, HT1080-NT tox inactive, DT40 TDP1 CPT inactive and HT1080 IDH1KD tx inactive.

High-throughput results deposited in PubChem BioAssay by National Center for Advancing Translational Sciences (NCATS).
